We go through 61 molecules from PubChem BioAssay AID540333 (Southern Research Specialized Biocontainment Screening …, 2011).

The whole screen tested about 10,000 compounds, of which about 320 (3.2%) were called active. The sample holds actives, similar compounds and a random draw of the others, so the mix is not that of the screen. Cut-off read from the data, not from the text of the source: active = CPE inhibition mostly above about 9.1% (no sharp cut-off); inactive = mostly below about 7.2%.

The nature of this assay: Dengue virus cytopathic effect inhibitors, cell-based, CPE readout, HTS (AID 540333). The note with it: Dengue virus CPE inhibition in host cells, at 20 µM; hits give high values. On the technique in general: Cytopathic effects are the visible damage that an infection or toxin causes in cultured cells.
With `CCN1C(=O)S/C(=C/c2ccc(Sc3nc4ccccc4[nH]3)o2)C1=O`, the CPE inhibition was 7.23% (inactive). To `Cc1ccc(NC(=O)CSc2nnc(CNC(=O)C34CC5CC(CC(C5)C3)C4)n2-c2ccc(F)cc2)cc1` belongs 5.74% (inactive). Consider `CCOc1ccc(/C=C/C(=O)NCc2ccccc2)cc1`, for which the CPE inhibition result is “inactive”. To `CCOC(=O)c1ccc(-n2c(C)ccc2C)cc1` belongs 0.33% (inactive). `Cc1cccc(Oc2nc3ccccn3c(=O)c2/C=C(\C#N)C(=O)NC2CCS(=O)(=O)C2)c1` (stereo unspecified): the CPE inhibition was 1.43% (inactive). The figure for `COC(=O)c1c(NC(=O)CN2CCC3(O)CCCCC3C2c2ccc(F)cc2)sc(C)c1C` (stereo unspecified) is 27.5% (active); for `COc1cccc(NC(=S)NNC(=O)Cn2nc(C(F)(F)F)cc2C)c1` it is “inactive”. The figure for `COCCNC(=S)N/N=C(\C)c1ccccc1OC` is 0.125% (inactive); for `S=C(Nc1ccc(Oc2ccccc2)cc1)NC1CCCCCC1` it is 0.02% (inactive). To `CCOC(=O)CN1C(=O)S/C(=C/c2ccc3c(c2)n(C)c(=O)n3C)C1=O` belongs 0.01% (inactive); to `CCOC(=O)C1=C(C)NC(=O)C1CC(=O)O` (stereo unspecified), “inactive”.

In the case of `O=C1CN(C(=O)COc2ccc(Br)cc2F)c2ccccc2N1`, the CPE inhibition entry was “inactive”. The figure for `COc1cc(OC)cc(-c2c(-c3cccs3)c3cc(-c4ccc5[nH]ccc5c4)ccc3n2C)c1` is 4.79% (inactive); for `COc1cc(NC(=O)COC(=O)/C=C/c2ccc(Cl)cc2Cl)cc(OC)c1` it is 8.61% (inactive); for `CCOC(=O)c1c(C)[nH]c(C2=NNC(=Nc3ccc(OCC)cc3)SC2)c1C` it is 13.2% (active). The entry for `O=C(NC1(C(F)(F)F)NC(=O)N(CCc2ccccc2)C1=O)C1CC1` (stereo unspecified) is “inactive”; for `Cc1ccc(C(=O)O/N=C(\N)c2cccnc2)cc1[N+](=O)[O-]` it is 1.06% (inactive). The figure for `CCN1C(=O)[C@@H]2[C@@H](c3ccc(-c4ccc(Cl)c(Cl)c4)cc3)N3CCC[C@@]3(C(=O)OC)[C@@H]2C1=O` is 3.61% (inactive); for `O=C(c1cccc(NS(=O)(=O)c2ccc(F)c(F)c2)c1)N1CCN(C(c2ccccc2)c2ccccc2)CC1` it is 39.5% (active). `CCOc1cccc(C2NC(=S)NC(C)=C2C(=O)Nc2ccccc2)c1` (stereo unspecified): the CPE inhibition was 0.13% (inactive). To `CCCCCCNC(=O)CC(NS(=O)(=O)c1ccc(OC)cc1)C(C)C` (stereo unspecified) belongs 0.025% (inactive). The figure for `Cc1ccc(-c2csc3nc(SCC(=O)N(C)C)n(Cc4ccccc4)c(=O)c23)cc1` is 21.1% (active); for `CN(C)S(=O)(=O)c1cccc(NC(=O)CSc2nc3ccccc3n2-c2ccccc2)c1` it is 6.67% (inactive). With `COc1cc(C(=O)NCC(c2ccco2)N(C)C)cc(OC)c1OC` (stereo unspecified), the CPE inhibition is 0.055% (inactive). To `O=C1C2C3C=CC(c4ccccc4)(C2C(=O)N1c1cccc(Cl)c1)C1C(=O)N(c2cccc(Cl)c2)C(=O)C31` (stereo unspecified) belongs 25.2% (active). The entry for `O=C(CN1CCOCC1)NN=C1CCCCCCCCCCC1` is “inactive”; for `C=CCNC(=O)c1cc(Cl)ccc1[N+](=O)[O-]` it is “inactive”.

With `CCOC(=O)c1c(NC(=O)CSC(=S)N2CCOCC2)sc(C)c1C`, the CPE inhibition was 0.065% (inactive). For the molecule `Cn1cc(C(=O)N2CCc3ccccc32)cn1`, the CPE inhibition result was “inactive”. The entry for `CS/C(=N\S(=O)(=O)c1cccs1)Nc1cccc(Cl)c1C` is “inactive”. The figure for `O=C(/C=C/c1ccc(Cl)cc1Cl)N(Cc1ccc(Cl)cc1)C1CCS(=O)(=O)C1` (stereo unspecified) is 29.6% (active); for `COc1ccc(NS(=O)(=O)c2ccc(OC)c(NC(=O)CCC3CCCCC3)c2)cc1` it is 0.695% (inactive); for `CC1(C(=O)NCCc2c[nH]c3ccccc23)C=CCN1C(=O)c1ccccc1` (stereo unspecified) it is 1.21% (inactive).

Take `O=C(CSc1nnc(-c2n[nH]c3ccccc23)n1-c1ccccc1)Nc1ccccc1Cl`: the CPE inhibition is 19% (active). Take `CCOCC(O)CNc1ccccc1` (stereo unspecified): the CPE inhibition result is “inactive”. Take `C=CCOC(=O)C1=C(C)NC(SCC(N)=O)=C(C#N)C1c1cccs1` (stereo unspecified): the CPE inhibition is 0.32% (inactive). The figure for `CCN(CC)S(=O)(=O)c1ccc(NS(=O)(=O)c2ccc(O)c([N+](=O)[O-])c2)cc1` is 0.085% (inactive); for `CCCCNC(=O)c1onc(CSc2ccccn2)c1C(=O)NCCCC` it is 1.85% (inactive); for `Cc1ccc(CSc2ccc(-c3ccc4c(c3)OCO4)nn2)cc1` it is “inactive”. To `S=C(Nc1ccc(Oc2ccc(NC(=S)NC3CCCCC3)cc2)cc1)NC1CCCCC1` belongs 25.8% (active).

For `Cc1cc(C(=O)N/N=C/c2cc(Cl)cc([N+](=O)[O-])c2O)c2ccccc2n1`, the CPE inhibition is 0.08% (inactive). To `CC1(C)CC(=O)C2=C(C1)NC1=C(C(=O)c3ccccc31)C2c1ccc(O)cc1` (stereo unspecified) belongs 2.13% (inactive); to `O=C(O)c1ccc(NC(=O)c2cccc(N3C(=O)C4C5CCC(C5)C4C3=O)c2)cc1` (stereo unspecified), 1.22% (inactive); to `COc1cc(NC(=O)CN2C(=O)C(c3ccccc3)=NC23CCCCCC3)cc(OC)c1`, 14% (active).

For the molecule `O=C1CC(c2ccccc2)Sc2nc(-c3ccccc3)c(-c3ccccc3)n21` (stereo unspecified), the CPE inhibition result is “inactive”. The figure for `C/C(=N\NC(=O)CNc1cccc(C(F)(F)F)c1)c1cccc(Br)c1` is 7.08% (inactive).

With `COC(=O)C1=C(NC(=O)COc2ccc3ccccc3c2)CCS1`, the CPE inhibition is 1.12% (inactive).

For the molecule `CC(C)c1ccccc1NC(=O)COC(=O)Cc1c[nH]c2ccccc12`, the CPE inhibition result is “inactive”. To `Cc1ccc(S(=O)(=O)NN=C2C3CC4CC(C3)CC2C4)cc1[N+](=O)[O-]` belongs 0.27% (inactive); to `O=C(CSCc1ccc([N+](=O)[O-])cc1)NC1CC1`, 2.12% (inactive); to `CCn1cc(/C=C/C(=O)Nc2ccn(Cc3c(F)c(F)cc(F)c3F)n2)cn1`, “inactive”. The figure for `N#C/C(=C\c1cn(Cc2cccc(F)c2)c2ccccc12)C(=O)NCc1ccco1` is 0.23% (inactive). Regarding `COC(C(=O)Nc1ccc(S(=O)(=O)Nc2cccc3ccccc23)cc1)c1ccccc1` (stereo unspecified), the CPE inhibition was 5.08% (inactive). To `CCOC(=O)C(=CNc1ccc(NC2=NCC(C)S2)cc1)C(=O)OCC` (stereo unspecified) belongs 10.9% (active); to `CCOC(=O)/C=C/[C@H]1CC(c2ccccc2)(c2ccccc2)CO1`, 0.15% (inactive). The figure for `O=C1C=C(c2ccc(Cl)c(C(F)(F)F)c2)C[C@@H](c2ccc3c(c2)OCO3)C1` is 7.58% (inactive).

In the case of `O=C(c1cnn(C(=O)c2ccccc2)c1)c1ccccc1O`, the CPE inhibition is 2.51% (inactive). To `CCc1nc(C#N)c(N2CCOCC2)o1` belongs 0.655% (inactive); to `CC1CCC(=O)N(CCSc2ccccc2)CC1` (stereo unspecified), 0.29% (inactive); to `S=C(Nc1ccccc1Oc1ccccc1)Nc1cccc(Cl)c1Cl`, 12.8% (active). To `CCOC(=O)c1c(NC(=O)c2ccccc2N(C)S(=O)(=O)c2ccccc2)sc2c1CCCC2` belongs 0.225% (inactive).
